# Source: PubChem BioAssay (National Center for Advancing Translational Sciences (NCATS))
# TDP1 block – qHTS Assay for Inhibitors of Tyrosyl-DNA Phosphodiesterase (TDP1); Tyrosyl-DNA phosphodiesterase 1 (Homo sapiens), Q9NUW8; recombinant TDP1, AlphaScreen DNA substrate cleavage; Potency, µM (series often up to 130 µM), hits mostly inhibitors; actives 0.28% (n = 350,000); AID 485290, 2010; also: nearly all actives have a fitted effect of over 40% in size
# Target sequence (Q9NUW8 whole entry, looked up): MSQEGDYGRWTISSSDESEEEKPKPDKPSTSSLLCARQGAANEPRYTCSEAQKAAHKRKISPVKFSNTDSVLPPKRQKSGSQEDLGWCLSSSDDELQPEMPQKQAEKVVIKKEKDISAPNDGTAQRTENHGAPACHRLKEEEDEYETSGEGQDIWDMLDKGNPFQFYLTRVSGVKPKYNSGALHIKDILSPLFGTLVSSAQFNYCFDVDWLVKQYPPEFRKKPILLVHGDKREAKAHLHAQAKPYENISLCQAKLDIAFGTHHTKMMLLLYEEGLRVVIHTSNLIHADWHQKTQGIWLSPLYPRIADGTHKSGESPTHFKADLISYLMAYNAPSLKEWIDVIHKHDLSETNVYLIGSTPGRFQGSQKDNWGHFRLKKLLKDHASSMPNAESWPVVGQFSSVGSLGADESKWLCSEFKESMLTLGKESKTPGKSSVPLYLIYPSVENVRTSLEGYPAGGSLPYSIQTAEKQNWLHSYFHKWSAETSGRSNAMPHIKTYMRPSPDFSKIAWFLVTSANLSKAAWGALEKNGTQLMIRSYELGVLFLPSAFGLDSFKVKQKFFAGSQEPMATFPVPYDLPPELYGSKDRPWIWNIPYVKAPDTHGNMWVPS
#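 Steps: enzyme plus compound, 15 min RT; add biotin/phosphotyrosine-FITC oligonucleotide (15 nM final), react 5 min; add donor/acceptor beads (10 ug/ml final), 10 min; read AlphaScreen. Tdp1 at 1 nM final.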
# Giardia kill – Small Molecules that selectively kill Giardia lamblia: qHTS. Giardia lamblia trophozoite viability. activity change, % at 7.66 µM, hits read low. actives 0.15% (n = 340,000); in the data active = activity change below about -80%; inconclusive = between about -30% and that limit;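 also: parasites exposed to compound for two days anaerobically before the ATP read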
#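 Each well holds 100 Giardia trophozoites and compound. After two days (48 hrs) at 37 deg C in anaerobic conditions, ATP is quantified by luminescence.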
# TDP1 cell noCPT – qHTS for Inhibitors of human tyrosyl-DNA phosphodiesterase 1 (TDP1): qHTS in cells in absence of CPT; actives 15% (n = 420,000); DT40 Tdp1-/- hTDP1 cells, no CPT, ATP luminescence, 48 h; Potency, µM (series often up to 46.2 µM), usual class: inhibitors; AID 686978, 2013; also: nearly all actives have a fitted effect of over 55% in size
#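 Chicken DT40 Tdp1-/- cells stably complemented with human TDP1 were seeded at 400 cells/well with DMSO in place of 20 nM camptothecin. After compound pinning, cells grew at least 48 hr at 37 °C; viability read by CellTiter-Glo luminescence.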
# DT40 TDP1 CPT – qHTS for Inhibitors of human tyrosyl-DNA phosphodiesterase 1 (TDP1): qHTS in cells in presence of CPT | chicken DT40 Tdp1-/-;hTDP1 cells + 20 nM CPT, ATP luminescence, 48 h | Potency, µM (top dose mostly 46.2 µM), most hits filed as inhibitors | actives 12% (n = 420,000) | AID 686979, 2013; also: nearly all actives have a fitted effect of over 55% in size
#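 Cell growth measured by CellTiter-Glo luminescence after a minimum 48 h, 37 C compound exposure with 20 nM CPT in Tdp1-knockout DT40 cells stably expressing hTDP1, seeded 400/well; qHTS titration format.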
# ELG1 DNA repair – qHTS screen for small molecules that inhibit ELG1-dependent DNA repair in human embryonic kidney (HEK293T) cells expressing luciferase-tagged ELG1; HEK293T ELG1-luciferase reporter, luminescence, 16 h; DNA damage induced by 5-fluorouridine; Potency, µM (titrated, usually from 46.1 µM), most hits filed as inhibitors; actives 2.3% (n = 330,000); also: nearly all actives have a fitted effect of over 55% in size
#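 DMSO vehicle served as the neutral condition. Each well held 2,000 cells given 5-fluorouridine plus compound; after 16 hr at 37 °C/5% CO2, ONE-Glo was added and luciferase measured 30 min later.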
# IL1B secr inh – qHTS for Inhibitors of Inflammasome Signaling: IL-1-beta AlphaLISA Primary Screen | THP-1 LPS/ATP IL-1B secretion, AlphaLISA, 16 h; stronger effect = lower value | activity change, % at 57.5 µM | actives 4.7% (n = 360,000) | AID 743279, 2014; in the data active = activity change below about -50%; inconclusive = mostly about -30% to -49%
#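 THP-1 cells pretreated 1 hr with compounds (up to 57.5 uM final), then stimulated with LPS (250 ng/mL final) plus ATP (1.25 mM final); secreted IL-1B measured by AlphaLISA after 16 hr, decreased signal indicating inhibition.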
# Numbers stand for hits; n = inactive; u = inconclusive; x = no result shown; [ ] = dose if it differs, or a comment. Compounds with a hit are over-represented: about 19% of the library has one in this group of screens. Unless noted, calls follow the shape of the dose curve; as a rule, active = well fitted curve in the direction sought with a large enough effect; inconclusive = small, poorly fitted or top-dose-only effect, or another doubt; inactive = no such curve, though single readings can be large; an effect the other way counts as inactive or inconclusive.
SMILES,TDP1 block,Giardia kill,TDP1 cell noCPT,DT40 TDP1 CPT,ELG1 DNA repair,IL1B secr inh
COc1cccc(-c2nc(NCc3cccnc3)c3ccccc3n2)c1,x,x,n,n,x,x
CC1(C)CC(=O)C=C(C#CC2(O)CCCCC2)C1,x,x,5.2µM,7.3µM,x,-108
C/C(=N/NC(=O)c1cccs1)c1ccc(N2CCOCC2)cc1,n,n,n,n,u,n
O=C(NCC1CCCO1)C(c1ccc(F)cc1)N(CC1CCCO1)C(=O)c1ccc(-c2ccccc2)[nH]1 (stereo unspecified),n,n,u,n,n,n
CC(CC(=O)Nc1ccc2c(c1)c(=O)n(C)n2Cc1ccc(F)cc1)C(F)(F)F (stereo unspecified),x,x,u,u,x,n
CN(C)c1ccc(-c2nc(-c3cc4cc(Cl)ccc4oc3=O)cs2)cc1,n,x,n,n,x,x
COc1ccc(C(=O)N2CCN(C3CCC(c4ccccc4)CC3)CC2)cc1OC (stereo unspecified),n,n,14.6µM,20.6µM,u,n
NNC(=O)c1cccc(COc2ccc(Br)cc2)c1,n,n,u,21µM,u,n
O=C(CN1C(=O)c2ccccc2S1(=O)=O)Nc1ncc(Cl)cc1Cl,n,n,n,n,u,n
COc1ccc(C)c2sc(N3CCN(C(=O)c4ccco4)CC3)nc12,n,x,18µM,18µM,x,x
O=c1cc(CN2CCN(c3cccc(Cl)c3)CC2)c2cc(O)c(-c3ccccc3)cc2o1,n,n,18µM,13µM,n,n
CCn1c(C)c(C)c2cc(C(=O)NCCc3cc(OC)c(OC)c(OC)c3)ccc21,n,x,3.7µM,4.1µM,x,x
CC1CC(CC(=O)NC(=S)Nc2ccccc2Cl)C(=O)O1 (stereo unspecified),n,n,n,n,n,n
Cc1cccc(OCCSc2nc3ccc(NC(=O)COc4ccccc4)cc3s2)c1,n,x,u,u,x,x
Fc1cccc(/C=N/Nc2nc3ccccc3[nH]2)c1,n,n,u,u,u,-91.2
O=C(Nc1ccc(F)cc1F)N1CCN(c2ccc(Cl)c(Cl)c2)CC1,n,x,4.6µM,6.5µM,x,x
CCCCCN(C(=O)CCC(=O)OCC(=O)Nc1ccc(C)cc1F)c1c(N)n(CCCC)c(=O)[nH]c1=O,n,n,n,u,n,n
COC(=O)c1ccc2nc(-c3ccc(F)cc3)c(Cc3ccccc3C(F)(F)F)n2c1,x,x,n,n,x,n
O=C(Cc1ccccc1[N+](=O)[O-])N1CCc2ccccc2C1,n,n,u,n,u,n
Brc1ccc(/C=N/Nc2nncc(-c3ccccc3)n2)o1,n,x,x,x,n,x
COc1ccc(CCNC(=O)COc2ccc(S(=O)(=O)NC3CCCCC3)cc2Cl)cc1OC,n,n,16µM,23µM,21µM,n
O=C1CCN(Cc2cccn2-c2ccccn2)CCN1Cc1ccccc1C(F)(F)F,x,x,n,n[9.04 µM],x,x
CCn1c(=O)cc(OCC(=O)NCc2ccc(C)o2)c2ccccc21,n,n,n,n,u,n
CCN(CC)P(=O)(Nc1ccc(C)cc1Br)c1ccc(N(C)C)cc1NC(=O)c1ccco1 (stereo unspecified),n,n,16.4µM,u,u,-65.6
COc1cc(CC(=O)Nc2cccc(SC)c2)cc(OC)c1OC,n,n,10µM,u,u,n
SMILES,TDP1 block,Giardia kill,TDP1 cell noCPT,DT40 TDP1 CPT,ELG1 DNA repair,IL1B secr inh
CCC(CC)C(=O)Nc1ccc2nc(SCC(=O)N3CCCC3)sc2c1,n,x,21µM,u,x,x
C=CCN(Cc1nc(-c2ccccc2)no1)C(=O)c1ccc2c(c1)OCO2,n,n,n,n,n,n
CNn1cnc2ccsc2c1=O,n,n,n,n,u,n
Cc1ccc(-c2nc(CS(=O)(=O)CC(=O)NCCCN3CCOCC3)c(C)o2)cc1,n,n,n,n,n,n
CCOC(=O)[C@]12CCCC=C1N(Cc1ccco1)C(=O)[C@H](CC(=O)NCCCCc1ccccc1)C2,x,x,u,23.1µM,x,u
CN(Cc1ccccc1)C(=O)CN1C(=O)COc2ccc(S(=O)(=O)N3CCCC3)cc21,n,n,n,n,n,n
CCCN1C(=O)/C(=C\c2ccncc2)SC1=Nc1ccccc1,n,n,u,u,n,-98
O=C(Cn1c(=O)n2ncnc2c2c3c(sc21)CCCC3)c1ccccc1,n,n,u,23µM,n,n
Cc1noc(C)c1COc1ccc(C(=O)OCC(=O)NCc2ccccc2Cl)cc1,n,n,29.1µM,u,n,n
Cc1ccc2nc(NCCO)nc(-c3ccccc3)c2c1,n,n,25.9µM,u,n,n
S=C(NCCCc1cnc[nH]1)NCCCN(CCc1ccc(Cl)cc1)c1ccc(Br)cn1,x,n,u,u,x,x
O=C(CN1C2=NCCN2c2ccccc21)c1ccc(Br)cc1,n,n,u,u,n,n
CN(/N=C/c1ccc(N(C)C)cc1)C1=NS(=O)(=O)c2ccccc21,x,n,u,4.1µM,n,n
O=C1c2ccccc2NC(c2ccccc2OCc2ccccc2)N1Cc1ccco1 (stereo unspecified),n,n,10µM,11.2µM,x,x
COc1ccc(C)cc1NC(=O)NCCn1nnc2cc(S(=O)(=O)N(C)C)ccc21,n,x,n,u,x,x
C[C@H](O/N=C1/[C@H]2O[C@@H]2[C@@H](O)[C@H]2[C@H]1CCn1c(=O)n(-c3ccccc3)c(=O)n12)c1cn([C@H]2COC[C@H]2O)nn1,n[21 µM],x,x,x,x,x
CCCCCCCCN1C(=O)[C@H](CC(=O)NCC23CC4CC(CC(C4)C2)C3)C[C@@]2(C(=O)OC)CC(C)(C)CC=C12,x,x,u,n,x,n
O=C(CSc1nc(-c2ccco2)nc2cc(=O)[nH]n12)Nc1ccccc1Cl,x,x,n,n,x,x
CSc1ccccc1OCc1cc(C(=O)N(C)Cc2ccc(C)o2)no1,n,n,u,16µM,u,-67
CNc1ccc(Br)cc(C(=O)/C=C/c2ccc(OC)cc2)c1=O,n,n,18µM,6.5µM,u,u
CCN(CC)CCCNc1nc2ccccc2c2[nH]c3ccc(OC)cc3c12,x,-84.2,2.91µM,5.17µM,x,-98.1
O=C(COC(=O)/C=C/c1ccc(S(=O)(=O)N2CCOCC2)cc1)NCc1ccc(F)cc1,n,n,12µM,3.7µM,n,n
